From PubChem BioAssay
Active and inactive are the calls of the source.

Key:
[1] = optical density shifts of acrAB sulA E. coli – strain DRC41, OD650, 48 h, E. coli filamentation inducer project, primary screen (AID 1152); conditions: higher = more signal, called active from +8 up or from −8 down;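 also: E. coli MC1000 strain DRC41 lacking acrAB efflux pump and sulA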
[2] = probe aLefty1 binding on compound microarray – biochemical, small-molecule microarray, 635/667 nm fluorescence, primary screen (AID 1153); conditions: higher = more signal;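 also: score merges spot fluorescence with signal-to-noise ratio from the scanned slide images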
[3] = plasmodial surface anion channel blockers, osmotic lysis – cell-based, P. falciparum Indochina, OD700, 1 h, primary screen (AID 1154); conditions: P. falciparum Indochina infected RBC osmotic lysis, higher = more signal, called active from +8 up or from −8 down
[4] = plasmodial surface anion channel blockers, osmotic lysis – cell-based, P. falciparum Indochina, OD700, 2 h, primary screen (AID 1155);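 also: lysis reports solute entry through the parasite surface anion channel PSAC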; conditions: P. falciparum Indochina infected erythrocytes, higher = more signal, called active from +8 up or from −8 down
[5] = changes in parasitized red cell lysis, either direction – P. falciparum Indochina, OD700, 3 h, PSAC antagonist project, primary screen (AID 1156); conditions: P. falciparum-infected erythrocytes, osmotic lysis, higher = more signal, called active from +8 up or from −8 down
[6] = plasmodial surface anion channel blockers, osmotic lysis – cell-based, P. falciparum Indochina, OD700, 18 h, primary screen (AID 1157); conditions: P. falciparum Indochina infected erythrocytes, osmotic lysis OD700, 18 h; higher = more signal, called active from +8 up or from −8 down
[7] = S6 kinase pathway phospho-S6 level changes – cell-based, A549, cytoblot, luminescence, serum-stimulated, primary screen (AID 1158); conditions: 5 h, higher = more signal;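 also: serum-stimulated A549 lung adenocarcinoma cells; signal is phosphorylated S6 detected by cytoblot immunostaining with HRP secondary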
[8] = target: NADPH oxidase 2 (Homo sapiens) (UniProt P04839); assay: compounds shifting NOX2 Amplex Red fluorescence – cell-based, HEK293-NOX2, PMA-stimulated, NOX inhibitor project, primary screen (AID 1159); conditions: 45 min, higher = more signal, called active from +8 up or from −8 down; also: test concentration not given here
Chain of NADPH oxidase 2 (Homo sapiens) (P04839 whole entry, looked up): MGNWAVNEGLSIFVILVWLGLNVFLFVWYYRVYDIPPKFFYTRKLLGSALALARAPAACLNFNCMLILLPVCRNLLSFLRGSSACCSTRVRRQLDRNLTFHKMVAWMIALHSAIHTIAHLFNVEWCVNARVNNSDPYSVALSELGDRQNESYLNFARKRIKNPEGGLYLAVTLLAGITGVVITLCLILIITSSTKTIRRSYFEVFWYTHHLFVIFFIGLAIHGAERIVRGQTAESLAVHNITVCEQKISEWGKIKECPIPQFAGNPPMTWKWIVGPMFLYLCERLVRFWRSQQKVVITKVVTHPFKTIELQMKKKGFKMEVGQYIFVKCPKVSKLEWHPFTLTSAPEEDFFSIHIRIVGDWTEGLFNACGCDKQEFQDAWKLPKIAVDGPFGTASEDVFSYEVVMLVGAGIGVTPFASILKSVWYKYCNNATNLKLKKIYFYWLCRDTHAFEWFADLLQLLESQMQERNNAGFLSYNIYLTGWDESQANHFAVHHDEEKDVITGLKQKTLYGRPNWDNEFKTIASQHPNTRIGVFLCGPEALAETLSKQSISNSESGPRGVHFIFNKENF

[9] = target: NADPH oxidase 4 (Homo sapiens) (UniProt Q9NPH5); assay: compounds shifting NOX4 Amplex Red fluorescence – cell-based, HEK293-NOX4, tetracycline-induced, NOX inhibitor project, primary screen (AID 1160); conditions: HEK293-NOX4, Amplex Red H2O2 fluorescence, 45 min; higher = more signal, called active from +8 up or from −8 down
Chain of NADPH oxidase 4 (Homo sapiens) (Q9NPH5 whole entry, looked up): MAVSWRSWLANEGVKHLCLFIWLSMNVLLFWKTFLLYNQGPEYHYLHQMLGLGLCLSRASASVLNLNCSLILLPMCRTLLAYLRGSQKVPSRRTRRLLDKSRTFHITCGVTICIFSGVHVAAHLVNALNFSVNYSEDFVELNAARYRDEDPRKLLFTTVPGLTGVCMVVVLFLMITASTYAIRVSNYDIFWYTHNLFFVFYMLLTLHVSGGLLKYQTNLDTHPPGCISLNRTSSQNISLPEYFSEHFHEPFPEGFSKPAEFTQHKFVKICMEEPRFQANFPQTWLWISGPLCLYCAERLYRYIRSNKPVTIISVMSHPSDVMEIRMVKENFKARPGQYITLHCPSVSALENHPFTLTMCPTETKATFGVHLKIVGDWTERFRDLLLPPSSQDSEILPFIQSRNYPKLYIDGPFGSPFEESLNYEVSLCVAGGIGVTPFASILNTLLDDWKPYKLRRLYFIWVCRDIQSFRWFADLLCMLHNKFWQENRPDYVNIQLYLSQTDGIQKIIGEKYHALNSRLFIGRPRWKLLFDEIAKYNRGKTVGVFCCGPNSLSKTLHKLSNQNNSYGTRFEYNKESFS

[10] = target: NADPH oxidase 5 (Homo sapiens) (UniProt Q96PH1); assay: compounds shifting NOX5 Amplex Red fluorescence – cell-based, HEK293-NOX5, NOX inhibitor project, primary screen (AID 1161); conditions: HEK293-NOX5, ionomycin, 45 min, higher = more signal
Chain of NADPH oxidase 5 (Homo sapiens) (Q96PH1 whole entry, looked up): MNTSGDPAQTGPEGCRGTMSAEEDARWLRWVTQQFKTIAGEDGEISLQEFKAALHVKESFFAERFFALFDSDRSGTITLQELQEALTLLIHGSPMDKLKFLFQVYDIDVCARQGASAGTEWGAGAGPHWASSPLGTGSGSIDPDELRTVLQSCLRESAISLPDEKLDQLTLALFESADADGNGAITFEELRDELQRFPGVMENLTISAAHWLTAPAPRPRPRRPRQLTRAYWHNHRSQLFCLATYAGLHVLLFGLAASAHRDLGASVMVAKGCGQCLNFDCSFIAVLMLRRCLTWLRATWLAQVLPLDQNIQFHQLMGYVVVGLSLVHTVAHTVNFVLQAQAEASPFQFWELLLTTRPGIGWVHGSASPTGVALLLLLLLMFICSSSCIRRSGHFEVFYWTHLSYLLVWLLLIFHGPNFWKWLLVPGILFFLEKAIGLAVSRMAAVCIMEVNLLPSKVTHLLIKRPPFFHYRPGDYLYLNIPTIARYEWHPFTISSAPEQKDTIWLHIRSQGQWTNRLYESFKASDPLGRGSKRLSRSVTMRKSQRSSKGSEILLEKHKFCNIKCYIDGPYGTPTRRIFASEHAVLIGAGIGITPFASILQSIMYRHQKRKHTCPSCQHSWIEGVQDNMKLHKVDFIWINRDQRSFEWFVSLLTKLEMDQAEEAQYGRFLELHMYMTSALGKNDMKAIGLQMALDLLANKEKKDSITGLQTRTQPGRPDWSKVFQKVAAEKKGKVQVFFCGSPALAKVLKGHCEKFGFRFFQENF

SMILES	z-score [1]	composite z-score [2]	z-score [3]	z-score [4]	z-score [5]	z-score [6]	z-score [7]	z-score [8]	z-score [9]	z-score [10]
COCOc1ccc(Br)cc1C(=O)[C@@H]1O[C@H]1c1cccc(OC)c1	0.467 (inactive)	-0.0662	5.75 (inactive)	1.12 (inactive)	-0.23 (inactive)	0.248 (inactive)	-0.291	1 (inactive)	-0.575 (inactive)	-1.92
COC(=O)[C@H]1[C@@H](O)[C@@]2(O)c3ccccc3O[C@@]2(c2ccccc2)[C@@H]1c1ccccc1	-0.262 (inactive)	-0.193	0.249 (inactive)	0.454 (inactive)	0.296 (inactive)	0.148 (inactive)	0.0192	-0.481 (inactive)	0.526 (inactive)	0.152
C[C@H]1CC[C@H]2C(=O)OC(CO)CN2[C@@H]1c1ccc(Br)cc1 (stereo not given in full)	-0.565 (inactive)	-0.0918	0.382 (inactive)	0.675 (inactive)	0.647 (inactive)	0.223 (inactive)	-0.42	0.923 (inactive)	-1.15 (inactive)	0.324
CC(C)=CCCC(C)=CCON=C1C[C@@H](O)[C@@H](O)[C@@H]2[C@@H]3C(=O)N(Cc4ccccc4)C(=O)[C@@H]3CC[C@@H]12	-0.0866 (inactive)	-0.241	0.391 (inactive)	0.239 (inactive)	0.0336 (inactive)	-0.0646 (inactive)	-0.444	0.0415 (inactive)	0.836 (inactive)	-0.0355
CO[C@@H]1COC(=O)CC=C[C@H](C)[C@H](OC)COC(=O)[C@H](C)NC(=O)CC=C[C@H]1C	0.525 (inactive)	-0.012	0.0859 (inactive)	0.0159 (inactive)	0.704 (inactive)	0.107 (inactive)	-0.0908	-0.402 (inactive)	-0.249 (inactive)	-0.159
CCCCc1nc2c(c3c1C[C@H](C)OC3)CN(CCOc1ccccc1)CC2	0.19 (inactive)	-0.0186	1.3 (inactive)	-0.611 (inactive)	0.128 (inactive)	-0.421 (inactive)	1.86	-0.201 (inactive)	0.25 (inactive)	0.747
CO[C@@H]1COC(=O)[C@@H](C)COC(=O)[C@@H](C)NC(=O)CC=C[C@@H]1C	-0.294 (inactive)	0.682	-1.15 (inactive)	-1.26 (inactive)	0.645 (inactive)	-0.858 (inactive)	1	-0.675 (inactive)	-2.43 (inactive)	-2.91
C[C@H]1Cc2c(COc3ccccc3)nc3c(c2CO1)CN(CCOc1ccccc1)CC3	0.49 (inactive)	0.2	3.74 (inactive)	0.484 (inactive)	1.68 (inactive)	0.908 (inactive)	0.44	0.539 (inactive)	0.191 (inactive)	-0.00428
CC[C@@H](c1ccccc1)n1c(=O)n2n(c1=O)[C@H]1[C@H](O)[C@@H]3O[C@@H]3C(=O)[C@H]1CC2	0.289 (inactive)	-0.101	-0.48 (inactive)	-0.38 (inactive)	-0.0399 (inactive)	-0.139 (inactive)	-0.126	-6.29 (inactive)	-0.0502 (inactive)	0.324
CCN1C(=O)[C@H]2[C@H]3[C@H](O)[C@H](O)CC(=O)[C@H]3CC[C@H]2C1=O	0.115 (inactive)	-0.0603	-0.0957 (inactive)	0.143 (inactive)	-0.669 (inactive)	0.0097 (inactive)	-0.276	-0.676 (inactive)	0.471 (inactive)	-0.156
C=Cc1ccc([C@H]2N[C@H](C(=O)O)CC[C@@H]2C)cc1	0.374 (inactive)	-0.338	-0.27 (inactive)	-0.344 (inactive)	-1.26 (inactive)	-0.267 (inactive)	-0.599	1.06 (inactive)	-0.0223 (inactive)	0.0584
O=C(NN=C1C[C@@H](O)[C@@H](O)[C@@H]2[C@@H]3C(=O)N(Cc4ccccc4)C(=O)[C@@H]3CC[C@@H]12)OCc1ccccc1	0.151 (inactive)	0.0837	1.91 (inactive)	0.801 (inactive)	0.458 (inactive)	0.526 (inactive)	0.0339	-1.23 (inactive)	0.0701 (inactive)	0.224
CCOC(=O)[C@H](CC(C)C)NC(=O)CCC1CC(OC(=O)NCc2cccc3ccccc23)CC2(CCCC(COC(=O)NCC3CCCCC3)O2)O1 (stereo not given in full)	-0.398 (inactive)	0.183	0.864 (inactive)	-1.04 (inactive)	0.552 (inactive)	-1.35 (inactive)	1.64	-2.61 (inactive)	-1.93 (inactive)	-2.79
CCC1=NOC(CCC2CC(OC(=O)NCc3cccc4c3OCO4)CC3(CCCC(COC(=O)NCCc4ccccc4OC)O3)O2)C1 (stereo not given)	0.572 (inactive)	-0.0573	15.9 (active)	2.99 (inactive)	-0.501 (inactive)	0.568 (inactive)	0.0314	0.642 (inactive)	-0.115 (inactive)	0.0819
C[C@H]1CC[C@H]2C(=O)O[C@H](COc3ccc(C(C)(C)C)cc3)CN2[C@@H]1c1ccc(Br)cc1	-0.421 (inactive)	-0.412	0.683 (inactive)	0.237 (inactive)	-0.889 (inactive)	0.465 (inactive)	-0.338	0.215 (inactive)	0.644 (inactive)	0.974
C#CCCCON=C1C[C@@H](O)[C@@H](O)[C@@H]2[C@@H]3C(=O)N(c4cccc(Oc5ccccc5)c4)C(=O)[C@@H]3CC[C@H]12	0.496 (inactive)	0.042	1.7 (inactive)	0.977 (inactive)	0.773 (inactive)	0.232 (inactive)	-0.203	-0.683 (inactive)	0.186 (inactive)	-0.676
CO[C@H]1COC(=O)CC=C[C@@H](C)[C@H](OC)COC(=O)CCC[C@@H]1C	0.398 (inactive)	-0.216	-0.674 (inactive)	-1.22 (inactive)	-0.518 (inactive)	-2.08 (inactive)	-0.0645	0.00516 (inactive)	0.612 (inactive)	0.863
